Experiments:
Experiment in all cases: log2 ratio of Biotin-Ahx-Ub-VS probe labelling (fragment/DMSO); higher = less target engagement (more negative = stronger competition), active = hit call of the paper (q ≤ 0.05, log2 ratio ≤ -1)
Conditions in all cases: compound concentration: 200 uM; treatment time: 3 h
USP42 = biological target: T1, USP42 (UniProt Q9H9J4)
T1 sequence (whole entry): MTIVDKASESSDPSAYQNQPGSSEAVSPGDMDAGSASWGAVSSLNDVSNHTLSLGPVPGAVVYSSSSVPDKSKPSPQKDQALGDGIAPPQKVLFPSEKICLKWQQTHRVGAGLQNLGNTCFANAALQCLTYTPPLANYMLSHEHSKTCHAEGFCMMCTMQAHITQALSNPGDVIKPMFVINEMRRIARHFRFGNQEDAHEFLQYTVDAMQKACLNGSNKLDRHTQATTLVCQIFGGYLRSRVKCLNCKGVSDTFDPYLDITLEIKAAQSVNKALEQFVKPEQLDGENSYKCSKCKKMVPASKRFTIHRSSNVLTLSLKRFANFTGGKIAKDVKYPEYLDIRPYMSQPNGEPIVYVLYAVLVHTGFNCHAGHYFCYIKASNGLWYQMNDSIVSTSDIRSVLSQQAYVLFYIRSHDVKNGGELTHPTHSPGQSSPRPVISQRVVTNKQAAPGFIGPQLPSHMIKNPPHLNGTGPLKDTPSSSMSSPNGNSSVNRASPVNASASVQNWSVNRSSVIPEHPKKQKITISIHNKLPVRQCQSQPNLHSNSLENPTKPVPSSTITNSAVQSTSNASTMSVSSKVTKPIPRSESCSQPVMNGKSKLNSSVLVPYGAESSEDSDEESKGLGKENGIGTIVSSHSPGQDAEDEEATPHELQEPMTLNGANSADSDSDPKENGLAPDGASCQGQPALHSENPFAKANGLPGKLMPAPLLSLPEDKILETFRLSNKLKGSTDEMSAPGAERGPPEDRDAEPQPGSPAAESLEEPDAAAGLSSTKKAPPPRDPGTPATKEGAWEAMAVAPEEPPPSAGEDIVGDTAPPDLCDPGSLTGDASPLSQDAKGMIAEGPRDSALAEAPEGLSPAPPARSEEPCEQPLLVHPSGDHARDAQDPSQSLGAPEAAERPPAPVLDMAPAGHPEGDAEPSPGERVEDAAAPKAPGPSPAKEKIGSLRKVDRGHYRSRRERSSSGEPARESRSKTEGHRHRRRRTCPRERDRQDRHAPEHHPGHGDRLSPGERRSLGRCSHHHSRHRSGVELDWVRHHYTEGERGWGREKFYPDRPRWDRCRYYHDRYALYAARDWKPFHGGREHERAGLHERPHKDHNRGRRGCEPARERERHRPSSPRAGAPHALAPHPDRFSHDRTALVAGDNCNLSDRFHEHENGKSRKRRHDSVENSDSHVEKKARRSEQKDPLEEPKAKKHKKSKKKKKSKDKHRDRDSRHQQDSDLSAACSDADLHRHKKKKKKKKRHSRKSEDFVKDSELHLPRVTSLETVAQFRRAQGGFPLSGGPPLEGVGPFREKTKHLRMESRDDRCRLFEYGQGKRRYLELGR
In short: (§1)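 HEK293T lysate (495 µg per sample, in Tris/CHAPS/IGEPAL buffer with protease inhibitors) was treated in triplicate with fragment at 200 µM or with DMSO for 3 h. It was then treated with Biotin-Ahx-Ub-VS (0.5 µM final) for 1 h. Labelled DUBs were NeutrAvidin-enriched, digested with LysC and trypsin, and run by diaPASEF LC-MS/MS. Spectronaut label-free quantities were global-median-normalised. Values are average log2 ratios fragment/DMSO by unpaired t-test, using proteins with ≥2 unique peptides.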

USP46 = USP46 (UniProt P62068)
In short: as §1

USP47 = biological target: T2, USP47 (UniProt Q96K76)
T2 sequence (whole entry): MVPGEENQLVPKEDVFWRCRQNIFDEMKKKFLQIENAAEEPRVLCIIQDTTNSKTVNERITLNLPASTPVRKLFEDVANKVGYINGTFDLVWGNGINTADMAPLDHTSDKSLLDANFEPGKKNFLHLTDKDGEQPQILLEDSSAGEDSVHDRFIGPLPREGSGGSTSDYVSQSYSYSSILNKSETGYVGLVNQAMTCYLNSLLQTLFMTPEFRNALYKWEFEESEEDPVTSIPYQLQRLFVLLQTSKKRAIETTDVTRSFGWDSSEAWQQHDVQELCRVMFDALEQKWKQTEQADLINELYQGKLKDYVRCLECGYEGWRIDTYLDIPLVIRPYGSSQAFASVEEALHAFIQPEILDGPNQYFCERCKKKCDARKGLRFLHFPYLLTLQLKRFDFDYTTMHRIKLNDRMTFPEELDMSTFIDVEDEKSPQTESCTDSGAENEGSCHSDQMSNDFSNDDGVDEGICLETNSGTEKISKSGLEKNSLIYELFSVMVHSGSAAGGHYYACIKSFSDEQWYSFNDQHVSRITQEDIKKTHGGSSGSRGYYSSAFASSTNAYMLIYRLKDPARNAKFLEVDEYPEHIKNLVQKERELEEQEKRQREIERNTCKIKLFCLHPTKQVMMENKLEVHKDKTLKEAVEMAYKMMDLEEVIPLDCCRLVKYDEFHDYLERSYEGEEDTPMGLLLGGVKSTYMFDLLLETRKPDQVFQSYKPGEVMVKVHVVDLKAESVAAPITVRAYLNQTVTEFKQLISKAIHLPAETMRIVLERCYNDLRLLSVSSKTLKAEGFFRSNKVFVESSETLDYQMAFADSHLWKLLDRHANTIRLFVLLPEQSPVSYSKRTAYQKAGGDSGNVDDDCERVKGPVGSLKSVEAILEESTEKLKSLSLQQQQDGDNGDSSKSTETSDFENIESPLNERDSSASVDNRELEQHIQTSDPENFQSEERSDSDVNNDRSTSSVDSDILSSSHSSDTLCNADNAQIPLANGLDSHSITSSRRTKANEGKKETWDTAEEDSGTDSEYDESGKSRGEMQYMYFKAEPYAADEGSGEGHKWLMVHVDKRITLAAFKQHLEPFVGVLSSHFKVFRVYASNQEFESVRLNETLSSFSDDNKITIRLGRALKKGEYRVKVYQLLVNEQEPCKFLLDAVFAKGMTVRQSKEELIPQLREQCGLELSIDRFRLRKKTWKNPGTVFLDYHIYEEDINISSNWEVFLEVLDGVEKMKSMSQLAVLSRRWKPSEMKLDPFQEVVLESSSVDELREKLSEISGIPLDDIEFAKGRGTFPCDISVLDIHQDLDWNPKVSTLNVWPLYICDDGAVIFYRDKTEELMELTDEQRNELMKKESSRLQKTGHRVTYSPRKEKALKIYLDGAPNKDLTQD
In short: as §1

USP48 = biological target: T3, USP48 (UniProt Q86UV5)
T3 sequence (whole entry): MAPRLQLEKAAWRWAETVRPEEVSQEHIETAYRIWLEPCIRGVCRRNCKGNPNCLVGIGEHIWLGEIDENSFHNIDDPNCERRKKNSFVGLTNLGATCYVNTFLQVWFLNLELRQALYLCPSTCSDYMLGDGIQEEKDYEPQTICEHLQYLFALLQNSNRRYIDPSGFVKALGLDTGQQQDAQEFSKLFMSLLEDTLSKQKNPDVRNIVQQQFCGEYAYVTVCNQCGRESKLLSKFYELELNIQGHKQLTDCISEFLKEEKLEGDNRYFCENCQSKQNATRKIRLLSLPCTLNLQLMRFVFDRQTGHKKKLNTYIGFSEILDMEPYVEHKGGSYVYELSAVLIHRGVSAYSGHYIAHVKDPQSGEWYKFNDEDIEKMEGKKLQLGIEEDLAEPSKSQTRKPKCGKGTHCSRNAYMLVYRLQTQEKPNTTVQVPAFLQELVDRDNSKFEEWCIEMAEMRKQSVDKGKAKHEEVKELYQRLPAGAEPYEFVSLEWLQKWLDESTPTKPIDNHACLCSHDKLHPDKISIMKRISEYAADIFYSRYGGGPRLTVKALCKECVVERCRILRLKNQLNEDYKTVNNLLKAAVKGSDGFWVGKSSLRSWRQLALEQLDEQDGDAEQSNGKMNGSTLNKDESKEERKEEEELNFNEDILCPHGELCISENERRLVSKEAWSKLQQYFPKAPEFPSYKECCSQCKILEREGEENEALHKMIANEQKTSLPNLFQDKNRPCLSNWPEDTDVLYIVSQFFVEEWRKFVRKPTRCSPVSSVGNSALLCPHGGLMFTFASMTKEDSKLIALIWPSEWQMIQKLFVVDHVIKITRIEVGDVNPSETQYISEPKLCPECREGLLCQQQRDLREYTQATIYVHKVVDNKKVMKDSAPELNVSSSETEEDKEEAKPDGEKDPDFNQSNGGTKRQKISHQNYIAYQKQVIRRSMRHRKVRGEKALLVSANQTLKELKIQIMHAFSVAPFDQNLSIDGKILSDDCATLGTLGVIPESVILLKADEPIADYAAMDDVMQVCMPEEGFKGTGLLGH
In short: as §1

USP5 = biological target: T4, USP5 (UniProt P45974)
T4 sequence (whole entry): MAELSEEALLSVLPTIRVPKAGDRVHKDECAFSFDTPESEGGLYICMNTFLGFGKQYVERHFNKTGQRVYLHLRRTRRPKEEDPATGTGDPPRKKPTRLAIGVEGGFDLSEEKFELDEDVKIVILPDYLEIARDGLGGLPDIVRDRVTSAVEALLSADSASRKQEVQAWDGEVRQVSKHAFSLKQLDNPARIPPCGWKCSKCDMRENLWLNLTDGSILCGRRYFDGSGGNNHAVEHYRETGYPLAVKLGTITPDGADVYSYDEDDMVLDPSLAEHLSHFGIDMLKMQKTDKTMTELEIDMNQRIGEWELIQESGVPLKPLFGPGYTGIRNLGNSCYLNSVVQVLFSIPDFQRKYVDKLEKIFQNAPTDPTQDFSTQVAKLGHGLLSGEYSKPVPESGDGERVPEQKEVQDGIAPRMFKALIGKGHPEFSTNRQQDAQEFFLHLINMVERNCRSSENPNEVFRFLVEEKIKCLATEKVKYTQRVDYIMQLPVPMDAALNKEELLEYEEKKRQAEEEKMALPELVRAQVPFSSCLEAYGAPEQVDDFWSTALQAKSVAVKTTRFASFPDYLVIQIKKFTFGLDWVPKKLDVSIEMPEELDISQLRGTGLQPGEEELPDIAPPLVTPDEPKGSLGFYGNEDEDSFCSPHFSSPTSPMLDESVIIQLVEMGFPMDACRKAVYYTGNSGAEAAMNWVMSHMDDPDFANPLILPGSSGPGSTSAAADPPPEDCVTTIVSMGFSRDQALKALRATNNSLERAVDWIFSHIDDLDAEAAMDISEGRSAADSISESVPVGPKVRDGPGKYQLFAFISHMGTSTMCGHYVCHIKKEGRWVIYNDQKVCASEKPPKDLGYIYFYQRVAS
In short: as §1

USP54 = USP54 (UniProt Q70EL1)
In short: as §1

USP7 = USP7 (UniProt Q93009)
In short: as §1

USP8 = biological target: T5, USP8 (UniProt P40818)
T5 sequence (whole entry): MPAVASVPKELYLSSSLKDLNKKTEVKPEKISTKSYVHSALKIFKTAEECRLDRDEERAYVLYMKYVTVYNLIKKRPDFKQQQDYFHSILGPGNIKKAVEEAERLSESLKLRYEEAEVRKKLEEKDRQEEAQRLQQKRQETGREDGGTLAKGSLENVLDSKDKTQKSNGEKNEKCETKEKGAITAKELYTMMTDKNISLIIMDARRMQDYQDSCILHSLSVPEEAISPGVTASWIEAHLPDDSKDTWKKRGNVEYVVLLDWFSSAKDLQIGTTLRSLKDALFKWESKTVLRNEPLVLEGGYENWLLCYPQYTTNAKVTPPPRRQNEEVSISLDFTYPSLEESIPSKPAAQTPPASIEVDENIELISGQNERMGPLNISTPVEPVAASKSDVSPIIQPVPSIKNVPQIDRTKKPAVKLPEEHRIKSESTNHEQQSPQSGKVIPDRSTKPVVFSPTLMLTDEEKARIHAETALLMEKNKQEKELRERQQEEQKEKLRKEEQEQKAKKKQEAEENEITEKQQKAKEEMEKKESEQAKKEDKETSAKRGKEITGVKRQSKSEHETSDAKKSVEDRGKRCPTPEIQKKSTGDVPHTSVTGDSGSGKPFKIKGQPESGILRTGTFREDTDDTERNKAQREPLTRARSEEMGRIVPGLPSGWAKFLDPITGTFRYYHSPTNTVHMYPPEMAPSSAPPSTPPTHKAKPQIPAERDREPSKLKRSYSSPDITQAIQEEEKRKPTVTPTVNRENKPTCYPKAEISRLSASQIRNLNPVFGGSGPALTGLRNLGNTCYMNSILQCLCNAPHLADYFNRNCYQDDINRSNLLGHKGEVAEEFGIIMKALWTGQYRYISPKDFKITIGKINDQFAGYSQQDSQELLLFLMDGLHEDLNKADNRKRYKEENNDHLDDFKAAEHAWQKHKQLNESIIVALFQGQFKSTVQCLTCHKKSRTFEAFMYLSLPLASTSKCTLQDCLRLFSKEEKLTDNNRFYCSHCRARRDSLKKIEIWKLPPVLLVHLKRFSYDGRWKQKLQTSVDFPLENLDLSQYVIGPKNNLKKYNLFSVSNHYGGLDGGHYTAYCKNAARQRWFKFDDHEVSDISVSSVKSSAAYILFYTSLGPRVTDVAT
In short: as §1

USP9X = USP9X (UniProt Q93008)
In short: as §1

UniProt O00487 = biological target: UniProt O00487
In short: as §1

Measured: log2 ratio of Biotin-Ahx-Ub-VS probe labelling

Sequence of USP9X (Q93008 whole entry): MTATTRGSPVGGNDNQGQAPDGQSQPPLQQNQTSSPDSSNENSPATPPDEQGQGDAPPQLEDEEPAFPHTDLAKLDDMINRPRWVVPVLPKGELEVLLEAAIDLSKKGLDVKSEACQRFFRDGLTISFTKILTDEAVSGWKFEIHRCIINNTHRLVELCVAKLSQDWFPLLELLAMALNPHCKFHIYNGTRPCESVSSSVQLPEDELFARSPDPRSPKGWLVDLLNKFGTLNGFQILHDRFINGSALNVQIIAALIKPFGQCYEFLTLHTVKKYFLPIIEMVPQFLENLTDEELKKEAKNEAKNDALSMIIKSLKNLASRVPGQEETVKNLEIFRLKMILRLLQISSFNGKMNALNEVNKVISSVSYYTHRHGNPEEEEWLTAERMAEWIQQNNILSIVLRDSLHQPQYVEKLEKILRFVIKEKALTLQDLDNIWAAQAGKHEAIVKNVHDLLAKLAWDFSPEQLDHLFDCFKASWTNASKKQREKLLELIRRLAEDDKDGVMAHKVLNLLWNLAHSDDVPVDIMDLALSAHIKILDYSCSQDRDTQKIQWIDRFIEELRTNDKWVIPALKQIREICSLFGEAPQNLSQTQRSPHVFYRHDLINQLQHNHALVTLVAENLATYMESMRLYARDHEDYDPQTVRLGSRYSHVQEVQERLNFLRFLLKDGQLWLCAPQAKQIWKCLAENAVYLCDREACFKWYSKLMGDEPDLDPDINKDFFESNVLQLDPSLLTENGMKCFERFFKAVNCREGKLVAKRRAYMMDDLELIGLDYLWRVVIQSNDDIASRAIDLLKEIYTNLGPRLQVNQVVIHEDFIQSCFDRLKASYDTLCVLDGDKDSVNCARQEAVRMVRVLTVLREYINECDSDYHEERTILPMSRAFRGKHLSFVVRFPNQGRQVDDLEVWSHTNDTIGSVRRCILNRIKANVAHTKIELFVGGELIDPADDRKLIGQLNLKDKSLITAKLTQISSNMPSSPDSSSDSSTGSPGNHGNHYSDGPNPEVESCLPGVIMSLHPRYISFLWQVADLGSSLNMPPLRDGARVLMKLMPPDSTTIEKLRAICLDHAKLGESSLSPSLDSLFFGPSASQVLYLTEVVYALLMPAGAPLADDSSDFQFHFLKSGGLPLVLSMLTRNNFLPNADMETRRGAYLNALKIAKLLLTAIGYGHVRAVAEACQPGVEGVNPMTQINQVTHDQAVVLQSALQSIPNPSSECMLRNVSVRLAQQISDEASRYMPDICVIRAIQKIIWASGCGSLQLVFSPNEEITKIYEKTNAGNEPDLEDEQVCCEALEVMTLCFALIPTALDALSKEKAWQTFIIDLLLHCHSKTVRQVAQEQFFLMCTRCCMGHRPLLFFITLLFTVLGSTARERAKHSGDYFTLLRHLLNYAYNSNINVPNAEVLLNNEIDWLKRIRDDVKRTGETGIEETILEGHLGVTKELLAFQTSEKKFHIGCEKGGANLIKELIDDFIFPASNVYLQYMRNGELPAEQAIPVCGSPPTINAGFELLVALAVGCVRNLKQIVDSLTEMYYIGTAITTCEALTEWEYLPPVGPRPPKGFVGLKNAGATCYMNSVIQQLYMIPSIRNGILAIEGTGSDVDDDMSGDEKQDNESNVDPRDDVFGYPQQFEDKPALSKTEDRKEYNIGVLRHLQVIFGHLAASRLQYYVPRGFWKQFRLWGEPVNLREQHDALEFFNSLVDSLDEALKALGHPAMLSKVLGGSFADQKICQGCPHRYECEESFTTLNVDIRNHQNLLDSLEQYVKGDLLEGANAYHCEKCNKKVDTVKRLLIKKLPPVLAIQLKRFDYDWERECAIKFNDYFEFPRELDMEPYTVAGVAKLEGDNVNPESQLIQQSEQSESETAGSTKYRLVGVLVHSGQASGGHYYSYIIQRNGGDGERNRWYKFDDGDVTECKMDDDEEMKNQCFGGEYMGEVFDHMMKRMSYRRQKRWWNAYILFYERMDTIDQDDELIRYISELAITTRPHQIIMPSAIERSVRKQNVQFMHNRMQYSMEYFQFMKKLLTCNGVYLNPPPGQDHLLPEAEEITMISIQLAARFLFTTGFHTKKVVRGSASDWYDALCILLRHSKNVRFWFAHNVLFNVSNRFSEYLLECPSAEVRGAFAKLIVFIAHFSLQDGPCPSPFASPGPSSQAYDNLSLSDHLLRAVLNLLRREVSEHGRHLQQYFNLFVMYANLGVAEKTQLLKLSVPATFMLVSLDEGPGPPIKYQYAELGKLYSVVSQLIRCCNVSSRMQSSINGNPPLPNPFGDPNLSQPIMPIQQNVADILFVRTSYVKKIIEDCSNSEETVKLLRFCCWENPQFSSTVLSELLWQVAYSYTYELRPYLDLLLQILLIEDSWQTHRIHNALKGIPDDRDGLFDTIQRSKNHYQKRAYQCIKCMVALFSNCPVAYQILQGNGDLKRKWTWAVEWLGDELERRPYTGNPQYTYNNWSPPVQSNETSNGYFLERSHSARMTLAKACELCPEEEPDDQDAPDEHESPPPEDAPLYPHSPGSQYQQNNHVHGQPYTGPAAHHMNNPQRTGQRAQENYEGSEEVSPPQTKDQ
Sequence of USP7 (Q93009 whole entry, looked up): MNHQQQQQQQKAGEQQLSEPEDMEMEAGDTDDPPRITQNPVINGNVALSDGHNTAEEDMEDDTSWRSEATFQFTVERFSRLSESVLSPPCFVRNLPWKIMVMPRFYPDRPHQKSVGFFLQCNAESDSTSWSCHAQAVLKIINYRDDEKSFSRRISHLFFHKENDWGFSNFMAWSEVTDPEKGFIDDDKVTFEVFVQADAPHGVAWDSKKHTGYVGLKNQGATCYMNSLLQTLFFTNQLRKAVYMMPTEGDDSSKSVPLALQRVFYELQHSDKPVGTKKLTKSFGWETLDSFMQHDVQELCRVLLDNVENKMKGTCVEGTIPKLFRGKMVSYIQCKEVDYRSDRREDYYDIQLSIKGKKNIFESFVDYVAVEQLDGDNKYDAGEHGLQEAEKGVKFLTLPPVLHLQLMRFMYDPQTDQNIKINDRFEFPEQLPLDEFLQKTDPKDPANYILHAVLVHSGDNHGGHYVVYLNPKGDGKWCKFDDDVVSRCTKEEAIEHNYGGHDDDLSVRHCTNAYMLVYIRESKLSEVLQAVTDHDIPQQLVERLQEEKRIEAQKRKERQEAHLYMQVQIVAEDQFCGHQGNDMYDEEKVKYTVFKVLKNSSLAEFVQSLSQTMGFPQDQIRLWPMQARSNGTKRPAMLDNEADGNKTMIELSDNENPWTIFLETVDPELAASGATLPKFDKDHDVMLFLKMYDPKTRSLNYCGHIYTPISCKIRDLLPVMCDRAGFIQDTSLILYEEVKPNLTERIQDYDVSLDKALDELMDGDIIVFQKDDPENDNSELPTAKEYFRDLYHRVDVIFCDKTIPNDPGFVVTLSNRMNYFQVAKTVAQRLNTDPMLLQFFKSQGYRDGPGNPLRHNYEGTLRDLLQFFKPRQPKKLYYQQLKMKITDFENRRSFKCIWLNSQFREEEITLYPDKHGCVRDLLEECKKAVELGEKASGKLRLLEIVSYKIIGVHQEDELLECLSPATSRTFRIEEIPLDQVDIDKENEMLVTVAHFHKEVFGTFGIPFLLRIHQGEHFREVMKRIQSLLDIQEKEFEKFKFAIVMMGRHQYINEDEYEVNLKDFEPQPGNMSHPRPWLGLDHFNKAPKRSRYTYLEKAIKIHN
Sequence of UniProt O00487 (O00487 whole entry): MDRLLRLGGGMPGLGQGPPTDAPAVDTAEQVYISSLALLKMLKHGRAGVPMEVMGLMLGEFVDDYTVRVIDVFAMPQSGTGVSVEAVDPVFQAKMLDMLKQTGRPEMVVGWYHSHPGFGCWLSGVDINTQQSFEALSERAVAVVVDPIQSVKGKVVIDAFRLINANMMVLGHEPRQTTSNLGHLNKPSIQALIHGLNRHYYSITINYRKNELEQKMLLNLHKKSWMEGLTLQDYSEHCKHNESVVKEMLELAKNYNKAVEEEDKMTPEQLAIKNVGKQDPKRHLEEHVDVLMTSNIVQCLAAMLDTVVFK
Sequence of USP46 (P62068 whole entry): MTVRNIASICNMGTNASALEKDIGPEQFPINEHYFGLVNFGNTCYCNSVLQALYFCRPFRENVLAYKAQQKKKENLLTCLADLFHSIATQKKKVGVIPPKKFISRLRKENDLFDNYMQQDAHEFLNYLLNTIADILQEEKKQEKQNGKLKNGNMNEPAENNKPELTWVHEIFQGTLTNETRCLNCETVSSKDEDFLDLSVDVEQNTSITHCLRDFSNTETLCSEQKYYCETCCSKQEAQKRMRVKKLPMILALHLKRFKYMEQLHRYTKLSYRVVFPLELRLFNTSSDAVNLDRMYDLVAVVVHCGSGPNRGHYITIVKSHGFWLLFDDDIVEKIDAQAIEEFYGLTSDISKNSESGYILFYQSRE

O=C(CCl)N1CCN(C(=O)Nc2ccccc2)CC1
inactive: USP42 0.532 | USP46 -0.0442 | USP47 -0.216 | USP48 -0.158 | USP5 0.398 | USP54 0.404 | USP7 -0.132 | USP8 0.0931 | USP9X 0.0323 | UniProt O00487 -0.0538

Source: the supplement of paper PMC11732987, “Enantioselective OTUD7B fragment discovery through chemoproteomics screening and high-throughput optimisation” (Communications Chemistry, 2025)
